Data as given in PubChem BioAssay (NCATS).
Records with an inconclusive call do not appear. Unmarked numbers belong to inactive results. The source made the active and inactive calls. The call rests on the fitted dose curve; in most records, active means well fitted inhibition curve with a large enough effect; inconclusive means small, poorly fitted or top-dose-only effect; inactive means flat fitted curve, though single readings scatter.

What follows are molecules tested against Dual specificity protein kinase CLK4 (Homo sapiens) (UniProt Q9HAZ1) (assay: qHTS Assay for Inhibitors of CDC-like Kinase 4 (ADP-FP Assay) (AID 1795; further: nearly all actives have a fitted effect of over 60% in size;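 on activity change, negative = inhibition: recombinant human CLK4 phosphorylating RS repeat peptide at 1 µM ATP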)). Conditions: Transcreener ADP fluorescence polarization; series mostly up to 50 µM; activity change, negative = inhibition: at the top concentration.
Sequence of Dual specificity protein kinase CLK4 (Homo sapiens) (Q9HAZ1 whole entry, looked up): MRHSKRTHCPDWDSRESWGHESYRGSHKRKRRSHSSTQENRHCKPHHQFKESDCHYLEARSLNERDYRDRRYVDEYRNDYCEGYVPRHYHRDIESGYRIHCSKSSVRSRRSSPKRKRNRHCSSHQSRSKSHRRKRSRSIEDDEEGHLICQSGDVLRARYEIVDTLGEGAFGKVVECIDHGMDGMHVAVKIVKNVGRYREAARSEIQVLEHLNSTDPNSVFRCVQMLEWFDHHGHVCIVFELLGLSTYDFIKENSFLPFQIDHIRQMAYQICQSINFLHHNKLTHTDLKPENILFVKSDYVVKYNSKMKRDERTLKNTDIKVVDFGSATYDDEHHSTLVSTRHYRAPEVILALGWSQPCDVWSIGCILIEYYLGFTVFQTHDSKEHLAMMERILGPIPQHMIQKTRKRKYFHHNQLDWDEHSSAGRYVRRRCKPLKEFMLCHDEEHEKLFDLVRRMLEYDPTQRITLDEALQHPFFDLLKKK
Protocol: NIH Molecular Libraries Probe Production Centers Network [MLPCN] NIH Chemical Genomics Center [NCGC] MLPCN Grant: 1R03MH084827-01 Assay Submitter (PI): Tom Misteli NCGC Assay Overview: Clk4 (Invitrogen cat # PV3839) was assayed using ATP and the RS repeat peptide (AnaSpec cat # 61722) as substrates using Transcreener (trade mark), a competitive fluorescence polarization (FP) assay. For the present assay, we used the Orange TranscreenerTM ADP2 (BellBrooks Labs, Madison, Wis) detection system to monitor ADP production in the kinase reaction. […] This allows the ADP tracer to freely rotate leading to a decrease in the observed FP value. The amount of ADP produced can then be calculated using a calibration curve. The positive control for the assay was TG003 (Sigma-Aldrich, cat # 300801-52-9) which is a Clk4 inhibitor [2].
NCGC Assay Protocol Summary: Two uL/well of substrate-buffer solution (100 uM RS peptide, 1 uM ATP, 25 mM Tris pH7.5, 10 mM MgCl2, 0.5 mM EGTA, 2.5 mM DTT, 0.01% Triton X-100 final concentration) was dispensed into 1,536-well assay plates (Greiner, solid black medium-binding plates) with Aurora Discovery BioRAPTR Flying Reagent Dispenser (FRD; Beckton-Dickenson). Using a Kalypsys pin tool equipped with a 1,536-pin tool, 23 nL of compound solution was transferred to the assay plate. Two uL/well Clk4-buffer solution (6.25 nM Clk4, 25 mM Tris pH 7.5, 10 mM MgCl2, 0.5 mM EGTA, 2.5 mM DTT, 0.01% Triton X-100, final concentration) was then added using the FRD yielding a total kinase reaction volume of 4 uL/ well. Then 4 uL/well of detection mixture (4 nM orange fluorescent tracer, 1 ug/mL ADP antibody, final concentration) was then added after an hour and the polarization signal was measured using the EnVision plate reader (PerkinElmer, Waltham, MA) after 30 min of room temperature incubation using the following filters and program settings: BODIPY TMR FP dual Enh mirror (barcode 682); BODIPY-TMR 531 (barcode 105) excitation; BODIPY-TMR FP P/S polarized 595 nm filters (barcodes 210 and 211, respectively); 100% light; 150 flashes; 1.35 G-factor; Detector gains were 685 for the 1st detector; 630 for the 2nd detector.
On the % scale 0 is the no-effect control and ±100 the full control effect; potency means the concentration at half of the fitted maximal effect.

Row | SMILES | activity change, negative = inhibition [%] | Potency
1 | COCCn1c(=O)c(-c2cccc(C#N)c2)nc2cnc(N3CCOCC3)nc21 | 13.2 | 
2 | COc1ccccc1CNc1ccnc(-c2c(C)noc2C)n1 | -5.97 | 
3 | COc1ccccc1CNc1ccnc(-c2ccccc2Cl)n1 | 7.35 | 
4 | O=c1c(-c2ccccc2)nc2cnc(N3CCOCC3)nc2n1Cc1cccs1 | 2.76 | 
5 | c1cncc(CNc2ccnc(-c3cccnc3)n2)c1 | -16.3 | 
6 | COc1ccccc1CNc1ncncc1-c1ccc(C(=O)N(C)C)cc1 |  | 12.6 µM (active)
7 | CC(=O)NCCNc1ncnc2ccc(-c3ccc4c(c3)OCO4)cc12 |  | 0.126 µM (active)
8 | COc1ncc2nc(-c3ccc(Cl)cc3)c(=O)n(Cc3cccs3)c2n1 | 6.51 | 
9 | Cc1nc2cnc(Nc3ccccc3)nc2n(CCc2ccccc2)c1=O | -0.239 | 
10 | COc1cccc(-c2ccc3ncnc(N4CCOCC4)c3c2)c1 |  | 1.12 µM (active)
11 | COc1ccc2[nH]cc(CCNc3ccnc(-c4c(C)noc4C)n3)c2c1 | -2.22 | 
12 | N#Cc1cccc(-c2ccc3ncnc(NC4CCNCC4)c3c2)c1 |  | 14.1 µM (active)
13 | CN1CCN(c2ncc3nc(-c4cccs4)c(=O)n(Cc4cccs4)c3n2)CC1 | 5.28 | 
14 | COc1cccc(Nc2ncc3nc(CCc4ccccc4)c(=O)n(Cc4cccs4)c3n2)c1 | 0.995 | 
15 | Cc1noc(C)c1-c1ccc2ncnc(NCCN3CCOCC3)c2c1 |  | 8.91 µM (active)
16 | COc1cccc(Nc2ncc3nc(-c4ccc(Cl)cc4)c(=O)n(C[C@H]4CCCO4)c3n2)c1 | 6.54 | 
17 | CN(C)c1ncc2nc(-c3ccc(Cl)cc3)c(=O)n(C)c2n1 | 10.1 | 
18 | COCCn1c(=O)c(C)nc2cncnc21 | 3.91 | 
19 | COCCn1c(=O)c(-c2cccs2)nc2cncnc21 | -4.82 | 
20 | CN(Cc1ccco1)c1ncnc2ccc(-c3ccccc3C#N)cc12 | -14.1 | 

Row | SMILES | activity change, negative = inhibition [%] | Potency
21 | CCNc1ncc2nc(-c3cccs3)c(=O)n(Cc3ccc(F)cc3)c2n1 | 13.6 | 
22 | COc1ccccc1CNc1cc(-c2ccccc2C(F)(F)F)ncn1 | 11.6 | 
23 | COc1cccc(-c2cncnc2NCc2cnc(C)cn2)c1 | -14.2 | 
24 | CC(=O)NCCNc1ccnc(-c2ccccc2C)n1 | -18.7 | 
25 | COc1cccc(Nc2ncc3nc(-c4cn(C)c5ccccc45)c(=O)n(C[C@H]4CCCO4)c3n2)c1 | 4.82 | 
26 | Cn1c(=O)c(-c2cc(F)cc(F)c2)nc2cnc(N3CCNCC3)nc21 | 3.52 | 
27 | COc1ccc2[nH]cc(CCNc3nc(-c4ccc(N(C)C)cc4)nc4ccccc34)c2c1 | -15.2 | 
28 | O=c1c(-c2ccc(Cl)cc2)nc2cnc(Nc3ccccc3)nc2n1C[C@H]1CCCO1 | 9.41 | 
29 | COc1ccccc1-c1nccc(NCc2cccnc2)n1 | -13.6 | 
30 | c1nc(N2CCOCC2)c2cc(-c3ccoc3)ccc2n1 |  | 0.178 µM (active)
31 | COc1ccc2[nH]cc(CCNc3cc(-c4ccccc4CN(C)C)ncn3)c2c1 | -6.97 | 
32 | COCCn1c(=O)c(C)nc2cnc(OC)nc21 | 11.3 | 
33 | COc1ccccc1CNc1nc(-c2ccccc2OC)nc2ccccc12 | -2.37 | 
34 | CN1CCN(c2ncc3nc(-c4ccc(F)cc4)c(=O)n(C4CC4)c3n2)CC1 | 4.94 | 
35 | COc1ccc(-c2nc3cnc(OCc4ccccc4)nc3n(CCC#N)c2=O)cc1 | 11.6 | 
36 | COc1cccc(Cn2c(=O)c(-c3ccccc3)nc3cnc(N4CCN(C)CC4)nc32)c1 | 10.1 | 
37 | CC(=O)NCCNc1ncnc2ccc(-c3ccccc3C)cc12 |  | 12.6 µM (active)
38 | COc1ccc2[nH]cc(CCNc3ccnc(-c4cccc(C#N)c4)n3)c2c1 |  | 8.91 µM (active)
39 | O=c1c(-c2ccc(F)cc2)nc2cnc(N3CCNCC3)nc2n1Cc1cccs1 | 10.8 | 
40 | COCCn1c(=O)c(-c2cccc(Cl)c2)nc2cncnc21 | 4.21 | 
